Test systems include NCI-H23 lung; NCI-H226 lung; NCI-H322M lung; HOP-62 NSCLC; NCI-H460 lung; HOP-92 NSCLC; NCI-H522 lung; A549/ATCC NSCLC; 786-0 renal; COLO 205 colon; DU-145 prostate; K-562 leukemia; MALME-3M melanoma; MDA-MB-231 breast; RXF 393 renal; SF-268 CNS; SF-295 CNS; SF-539 CNS; UACC-257 melanoma; M14 melanoma.
Assay in all cases: NCI-60 one-dose screen, 48 h (100 = growth as untreated, 0 = no growth, -100 = all killed)
Holding throughout (conditions): 10 µM unless noted

About 83,000 compounds went through this panel and 20% of them were active in at least one assay; those are over-represented in the sample as a whole.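 Compound tested at a single concentration for 48 hours in 96-well plates; a percent growth value below 10 was scored as active.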 Values without a mark were called inactive. Calls of active or inactive are those of the source.

Consider `COc1cccc(C(=O)Nc2cccc(NC(=O)c3ccccn3)c2)c1`, for which the growth is 93.7% in the assay on NCI-H23 lung; 112% in the assay on NCI-H226 lung; 98.1% with NCI-H322M lung; 102% in the assay with HOP-62 NSCLC; 114% in the assay on NCI-H460 lung; 115% with HOP-92 NSCLC. Further, the growth was 89.8% with NCI-H522 lung; 97.5% in the assay with A549/ATCC NSCLC; 85.6% in the assay with 786-0 renal; 120% with COLO 205 colon; 109% with DU-145 prostate; 90.5% in the assay on K-562 leukemia. In addition, the growth in the assay with MALME-3M melanoma is 94.4%; in the assay on MDA-MB-231 breast, 105%; in the assay with RXF 393 renal, 115%; in the assay with SF-268 CNS, 96.9%; in the assay on SF-295 CNS, 91.6%; with SF-539 CNS it was 104%. The growth with UACC-257 melanoma was 109%; in the assay on M14 melanoma it was 87.9%.
Consider `Cc1c2cnccc2c(C)c2c1c1cc(C(=O)O)ccc1n2C`, for which the growth with NCI-H23 lung is -32.4% (active); in the assay on NCI-H226 lung, -25.8% (active); with NCI-H322M lung, -1.54% (active); in the assay with HOP-62 NSCLC, -8.17% (active); with NCI-H460 lung, 1.58% (active); in the assay on HOP-92 NSCLC it was -3.06% (active). The growth was -47.8% (active) in the assay with NCI-H522 lung; 8.95% (active) with A549/ATCC NSCLC; 22.3% in the assay with 786-0 renal; -9.71% (active) with COLO 205 colon; 4.3% (active) with DU-145 prostate; 9.3% (active) in the assay with K-562 leukemia. Further, the growth in the assay on MALME-3M melanoma is -31.8% (active); with MDA-MB-231 breast, 3.08% (active); in the assay with RXF 393 renal it was -72.1% (active); in the assay with SF-268 CNS it was 0.973% (active); with SF-295 CNS, -2.38% (active); with SF-539 CNS it was -24.5% (active). Also, the growth in the assay on UACC-257 melanoma was -31.4% (active); with M14 melanoma, -0.906% (active).
On to `Cc1ccc(-c2nnc(SCc3nc(N)nc(Nc4ccccc4F)n3)n2-c2ccccc2)cc1`, for which the growth was 101% with NCI-H23 lung; 80.4% in the assay with NCI-H226 lung; 93.5% in the assay with NCI-H322M lung; 94.6% in the assay with HOP-62 NSCLC; 95.8% in the assay on NCI-H460 lung; 67.3% in the assay with HOP-92 NSCLC. Besides, the growth with NCI-H522 lung was 81.5%; in the assay with A549/ATCC NSCLC, 88.7%; with 786-0 renal it was 95.7%; in the assay with COLO 205 colon, 101%; in the assay with DU-145 prostate, 102%; in the assay on K-562 leukemia, 89.9%. For the same compound, the growth was 117% in the assay on MALME-3M melanoma; 91.9% with MDA-MB-231 breast; 80.7% in the assay on RXF 393 renal; 97.3% in the assay with SF-268 CNS; 94.3% in the assay on SF-295 CNS; 97% in the assay on SF-539 CNS. The growth in the assay with UACC-257 melanoma is 99.3%; in the assay on M14 melanoma, 103%.
In the case of `CS(=O)(=O)Nc1cc(-c2ccc3ncnc(Nc4cccc(Cl)c4)c3c2)cnc1Cl`, the growth in the assay with NCI-H23 lung is 6.5% (active); with NCI-H226 lung, 11.8%; in the assay with NCI-H322M lung, 1.07% (active); with HOP-62 NSCLC, 3.9% (active); in the assay with NCI-H460 lung, 7.81% (active); with HOP-92 NSCLC, -22.5% (active). Further, the growth was 2.07% (active) in the assay with NCI-H522 lung; -13.4% (active) in the assay with A549/ATCC NSCLC; 5.7% (active) with 786-0 renal; -49.4% (active) in the assay with COLO 205 colon; 14.5% in the assay on DU-145 prostate; 18.9% with K-562 leukemia. The growth with MALME-3M melanoma was -25.7% (active); with MDA-MB-231 breast, 7.96% (active); in the assay with RXF 393 renal, -44% (active); in the assay on SF-268 CNS it was 13.9%; in the assay with SF-295 CNS it was -22.6% (active); with SF-539 CNS it was -22% (active). Also, the growth with UACC-257 melanoma was -3.23% (active); with M14 melanoma it was -2.15% (active).
Take `N/C(=N\c1nc2ccccc2s1)NC(=O)Nc1ccccc1`: the growth in the assay on NCI-H23 lung is 54.7%; with NCI-H226 lung, 87.8%; in the assay with NCI-H322M lung, 74.3%; in the assay with HOP-62 NSCLC, 30%; with NCI-H460 lung it was 14.4%; with HOP-92 NSCLC, 53.2%. In addition, the growth is -13.2% (active) in the assay on NCI-H522 lung; 39% with A549/ATCC NSCLC; 52.3% with 786-0 renal; 28.3% with COLO 205 colon; 58.1% with DU-145 prostate; 10.8% in the assay with K-562 leukemia. The growth with MALME-3M melanoma is 58.1%; in the assay on MDA-MB-231 breast it was 31.6%; in the assay with RXF 393 renal, 62.1%; in the assay on SF-268 CNS, 57.5%; in the assay with SF-295 CNS, 39%; in the assay with SF-539 CNS, 26.9%. In addition, the growth in the assay on UACC-257 melanoma was 59%; in the assay on M14 melanoma, 7.51% (active).
Consider `COC(=O)[C@H](C)NC(=O)c1ccc(NC(=O)c2[nH]c(C)c(Cl)c2Cl)c(OCCN)c1`, for which the growth in the assay on NCI-H23 lung is 106%; with NCI-H226 lung, 112%; in the assay on NCI-H322M lung, 101%; in the assay on HOP-62 NSCLC, 106%; with NCI-H460 lung, 105%; in the assay with HOP-92 NSCLC, 101%. Moreover, the growth with NCI-H522 lung is 107%; in the assay on A549/ATCC NSCLC, 98.1%; in the assay with 786-0 renal, 98.6%; in the assay with COLO 205 colon, 104%; in the assay with DU-145 prostate, 104%; in the assay on K-562 leukemia, 66.7%. Further, the growth with MALME-3M melanoma was 113%; in the assay with MDA-MB-231 breast it was 103%; in the assay on RXF 393 renal, 115%; in the assay with SF-268 CNS, 96.3%; in the assay on SF-295 CNS it was 102%; in the assay on SF-539 CNS it was 101%. Also, the values for the growth with UACC-257 melanoma and with M14 melanoma were 104% and 119%, respectively.
Take `COc1nc2ccccc2cc1/C=C1/C=C(c2ccccc2)NC1=O`: the growth is 56.3% in the assay on NCI-H23 lung; 55.4% with NCI-H226 lung; 81.3% in the assay on NCI-H322M lung; 39.2% in the assay on HOP-62 NSCLC; 15.7% with NCI-H460 lung; 32.5% in the assay on HOP-92 NSCLC. Further, the growth is 38.5% in the assay on NCI-H522 lung; 41.7% with A549/ATCC NSCLC; 29.5% in the assay with 786-0 renal; 29.3% in the assay on COLO 205 colon; 55.8% in the assay with DU-145 prostate; 13.1% with K-562 leukemia. Besides, the growth is 38.3% in the assay on MALME-3M melanoma; 46.1% with MDA-MB-231 breast; 46% in the assay on RXF 393 renal; 48.8% in the assay on SF-268 CNS; 28.5% in the assay on SF-295 CNS; 19.6% in the assay on SF-539 CNS. Besides, the growth was 60.7% in the assay on UACC-257 melanoma and 24.6% in the assay on M14 melanoma.

For the origin of these results see PubChem BioAssay (NCI).
